An excerpt weighted towards active compounds, which were near 17% of everything screened.
ClpP mod – qHTS Assay for Activators of ClpP. ATP-dependent Clp protease proteolytic subunit (Bacillus subtilis (strain 168)), P80244. purified B. subtilis ClpP, FRET peptide cleavage, 20 min. Potency, µM (highest dose often 57.5 µM), without a hit: at the top dose activity change, negative = active. 1.9% of 340,000 active; active = well fitted falling curve with a large enough effect; inconclusive = small, poorly fitted or top-dose-only effect; inactive = no such curve, though single readings can be large or run the other way; note: the source files actives as falling curves though it sought activators and does not explain the sign; nearly all actives have a fitted effect of over 65% in size
Target sequence (P80244 whole entry, looked up): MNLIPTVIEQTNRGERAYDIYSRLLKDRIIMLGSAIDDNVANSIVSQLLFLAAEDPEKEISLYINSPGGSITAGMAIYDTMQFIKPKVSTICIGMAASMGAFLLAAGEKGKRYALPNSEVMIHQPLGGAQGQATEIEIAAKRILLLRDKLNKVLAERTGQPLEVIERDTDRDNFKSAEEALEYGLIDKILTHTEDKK
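FRET quenching reversal measured ClpP activation: 10 microg/mL B. subtilis ClpP at pH 8 with the FRET-FV decapeptide, read at 430 nm after 320 nm excitation. The 20-min minus 0-min signal was scaled between DMSO/no-enzyme wells and ADEP (5.8 microM final).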
TDP1 cell noCPT – qHTS for Inhibitors of human tyrosyl-DNA phosphodiesterase 1 (TDP1): qHTS in cells in absence of CPT | Potency, µM (highest dose often 46.2 µM), inactives show at the highest dose activity change, negative = growth inhibition, usual class: inhibitors | DT40 Tdp1-/- hTDP1 cells, no CPT, ATP luminescence, 48 h | 15% of 420,000 active; note: % is set by controls: 0 for no effect and ±100 for the full control effect; nearly all actives have a fitted effect of over 55% in size
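Camptothecin absent (DMSO only). Human TDP1-complemented DT40 knockout cells, 400 cells/well, 37 °C for minimum 48 hr; ATP measured via CellTiter-Glo, 30 min dark incubation, luminescence.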
TDP1 inh – inhibitors of human tyrosyl-DNA phosphodiesterase TDP1 | Q9NUW8 | 0.28% of 350,000 active | Potency, µM (top dose mostly 130 µM), without a hit: at the top dose activity change, negative = inhibition, usual class: inhibitors | recombinant TDP1, AlphaScreen DNA substrate cleavage; note: % is set by controls: 0 for no effect and ±100 for the full control effect; nearly all actives have a fitted effect of over 40% in size
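Recombinant E. coli-expressed Tdp1 (1 nM) preincubated with compound 15 min at RT, then 5'-biotin/3'-phosphotyrosine-FITC DNA substrate (15 nM) added for 5 min. AlphaScreen beads (10 ug/ml) added, 10 min RT; tyrosine-FITC cleavage read as signal loss.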
DT40 TDP1 CPT – DT40-hTDP1 cell growth loss with CPT. chicken DT40 Tdp1-/-;hTDP1 cells + 20 nM CPT, ATP luminescence, 48 h. Potency, µM (top dose mostly 46.2 µM), for the others: at the highest dose activity change, negative = growth inhibition, hits mostly inhibitors. 12% of 420,000 active; note: % is set by controls: 0 for no effect and ±100 for the full control effect; nearly all actives have a fitted effect of over 55% in size
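Chicken DT40 Tdp1-/- cells stably complemented with human TDP1 were seeded at 400 cells/well in medium containing 20 nM camptothecin, exposed to pin-transferred compounds, and grown at 37 °C for at least 48 hr. Viability was read as ATP luminescence.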
Starred values were filed as active, the others as inactive; ? = inconclusive; . = no result given; [ ] = dose if it differs, or a comment. Unless noted, calls come from the whole dose curve; as a rule, active = well fitted curve in the direction sought with a large enough effect; inconclusive = small, poorly fitted or top-dose-only effect, or another doubt; inactive = no such curve, though single readings can be large; an effect the other way counts as inactive or inconclusive. Potency is the fitted concentration of half-maximal effect.

SMILES	ClpP mod	TDP1 cell noCPT	TDP1 inh	DT40 TDP1 CPT
COc1cccc(Nc2cc(-c3ccccc3)nc(C)n2)c1	-28.2%	?	-0.5%	?
COCCn1c(N)c(S(=O)(=O)c2cccs2)c2nc3ccccc3nc21	32.1%	-16.5%	7.1%	0.2%
Cc1c(C(=O)NCC(C)(C)N2CCOCC2)cnn1-c1ncc2c(n1)-c1ccccc1CC2	.	-26.9%	.	?
Cc1cccn2c(=O)c(C(=O)NCc3cccc(F)c3)cnc12	5.0%	?	-1.5%	-2.8%
CCOC(=O)c1ccc([N+](=O)[O-])c(CS(=O)(=O)c2ccc(Cl)cc2)c1	0.6%	-23.9%	.	-20.9%
COc1ccc(CCNC(=O)c2nc(-c3ccc(Cl)cc3)n3c2CCCCC3)c(OC)c1	-17.6%	9.2µM*	8.7%	10.3µM*
Cc1cc(C)cc(NC(=O)C(NS(=O)(=O)c2cccc3nsnc23)c2ccccc2)c1 (stereo not given)	-3.5%	?	7.0%	?
CCCc1cc(=O)[nH]c(Nc2cc(Cl)cc(Cl)c2)n1	-7.6%	16.4µM*	0.0%	14.6µM*
Cc1ccc2c(c1)c1c(n2C)-c2[nH]ncc2CC1	12.6µM*	?	7.5%	?
NC(Cc1ccc(Cl)cc1)c1csc(Nc2ccc(S(N)(=O)=O)cc2)n1 (stereo not given)	-7.3%	9.2µM*	.	14.6µM*
CC(C)C(=O)NC(c1cccc([N+](=O)[O-])c1)c1ccc2cccnc2c1O (stereo not given)	0.3%	4.61µM*	.	4.61µM*
O=C(CS(=O)(=O)Cc1ccccc1)N1CCN(Cc2ccc3c(c2)OCO3)CC1	0.5%	?	6.5%	?
Nc1nonc1-c1nc2ccccc2n1Cc1ccc(F)cc1Cl	-3.0%	20.6µM*	3.1%	20.6µM*
CN(CC(=O)Nc1cccc(S(=O)(=O)N2CCOCC2)c1)CC(=O)Nc1ccc(Cl)c(C(F)(F)F)c1	0.8%	7.31µM*	.	14.6µM*
COc1cc(-c2nnc(SCC(=O)Nc3cccc(C#N)c3)o2)cc(OC)c1OC	-1.3%	-25.4%	8.6%	-29.4%
CCN(CC)CCC(=O)NN	1.6%	15.3%	0.0%	3.9%
CCOC(=O)c1c(NC(=O)CSc2nnc(-c3ccccc3)o2)sc(C(C)=O)c1C	1.1%	23.1µM*	2.3%	16.4µM*
Cc1ccc(NC(=O)c2ccc(CNS(=O)(=O)c3ccc4c(c3)C(C)(C)C(=O)N4C)cc2)cc1	2.2%	-17.8%	0.0%	2.1%
O=C(Cc1ccc(Cl)cc1)Nc1ccc2oc(-c3ccncc3)nc2c1	199.6%	-23.8%	0.0%	?
COc1ccccc1-c1c(-c2ccc(OCC(=O)NN)cc2O)n[nH]c1C(F)(F)F	-5.5%	13µM*	0.0%	9.2µM*
CC(C(=O)NCc1ccc(F)cc1)n1ccc2cc(S(=O)(=O)N3CCCC3)ccc21 (stereo not given)	-2.8%	?	1.1%	?
CCOc1ccc(-n2c(-c3ccc(Cl)cc3)c[n+]3c2SCC3)cc1	.	2.06µM*	5.9%	1.84µM*
COCC1CCN(Cc2c(C(=O)N3CCOCC3)nc3c(C)cccn23)C1 (stereo not given)	-4.2%	13.7%	.	25.6%
CCOc1ncccc1C(=O)OCC(=O)N(CC(C)C)C1CCS(=O)(=O)C1 (stereo not given)	.	-3.4%	0.0%	14.2%
Cc1ccc(Nc2nc(CSc3nnc(-c4ccc(F)cc4)n3C)cs2)cc1	1.1%	?	5.8%	14.6µM*
SMILES	ClpP mod	TDP1 cell noCPT	TDP1 inh	DT40 TDP1 CPT
O=C(Nc1ccc2c(c1)OCO2)O[C@@H]1C[C@H]2CCCC(=O)N3CC[C@@H](C1)[C@@H]23	-1.1%	-23.7%	.	-19.4%
O=C(CSc1ncnc2nc[nH]c12)N1CCN(c2ccc(Cl)cc2)CC1	-3.8%	13µM*	6.0%	23.1µM*
Cc1ccc(C(=O)NCC(c2ccco2)N2CCc3ccccc3C2)cc1C (stereo not given)	0.4%	20.6µM*	-6.3%	18.4µM*
Cc1ccc(S(=O)(=O)NCCC2=CCCCC2)cc1	-17.0%	-25.7%	-0.7%	-7.7%
CCOC(=O)C1CCN(C(=O)c2ccc(S(=O)(=O)Nc3ccccc3OC)cc2)CC1	-0.1%	?	0.2%	9.2µM*
COc1ccc(CCNC(=O)CCc2c(C)c3cc4c(C)c(C)oc4cc3oc2=O)cc1	?	20.6µM*	0.0%	10.3µM*
O=C(COc1ccccc1/C=C1\SC(=S)NC1=O)Nc1ccc(F)cc1	.	10.3µM*	0.7%	?
O=C(O)CSc1c2c(nc3cc(C(=O)Nc4ccc(F)c(Cl)c4)ccc13)CCC2	-1.7%	-1.8%	-3.8%	11.4%
O=C(c1ccc(CS(=O)Cc2ccc(Cl)cc2)o1)N1CCN(c2ccccc2)CC1 (stereo not given)	1.7%	-22.1%	7.6%	-14.8%
CCc1nnc(NC(=O)CSc2nc3c(c(=O)n2CC)SC(C)C3)s1 (stereo not given)	0.7%	11.6µM*	4.1%	18.4µM*
CCOC(=O)C1CCCN(C(=O)c2cc(C#N)cs2)CC1 (stereo not given)	1.8%	5.3%	.	1.2%
O=C(CSc1cn(CC(=O)N2CCCCC2)c2ccccc12)NCc1ccc(F)cc1	-3.4%	?	2.6%	?
O=C(NCCNc1ccc([N+](=O)[O-])cc1C(F)(F)F)c1ccccc1F	-2.7%	?	3.1%	?
COc1ccc(CCN2CC(C(=O)OCc3ccccc3Cl)CC2=O)cc1OC (stereo not given)	.	-28.9%	.	16.1%
COc1ccc(C(=O)Nc2cccc(C(=O)NCc3ccccc3)c2)cc1	-1.5%	?	-2.7%	20.6µM*
CCOc1cc(/C=N/NC(=O)c2ccc(N(C)S(=O)(=O)c3ccccc3)cc2)ccc1OC	.	20.6µM*	-0.1%[0.0935 µM]	?
COc1ccc(C2Nc3ccc(NC(=O)CO)cc3C(=O)N2Cc2cccc(Cl)c2)cc1COc1ccc(NC(C)=O)cc1 (stereo not given)	?	11.2µM*	-8.7%	?
O=c1oc2ccccc2n1Cc1cccc(C(F)(F)F)c1	-0.7%	?	.	-25.2%
CC[C@H](C)[C@H](NC(=O)[C@H](C)NC(=O)[C@@H](N)C(C)C)C(=O)N[C@H](C(=O)N[C@H](C(=O)N[C@@H](CC(C)C)C(=O)N[C@H](C(=O)N[C@@H](CCCCN)C(=O)O)C(C)C)C(C)C)[C@@H](C)O	.	.	11.5%	.
COC(=O)c1ccc(NC(=O)C2CC2)o1	14.1µM*	-26.4%	5.1%	-7.7%
C(=C\c1ccnc2ccccc12)/c1cccs1	-3.4%	?	.	?
CCCS(=O)(=O)NC(=O)C1(C)CCN(C(=O)c2ccccc2Br)C1 (stereo not given)	2.5%	-5.6%	.	-0.7%
